# Data: PMC7862700, “An all-to-all approach to the identification of sequence-specific readers for epigenetic DNA modifications on cytosine”
# Legend:
# Test in all cases: DAPPL (digital affinity profiling via proximity ligation, sequencing); 10 mM Tris-HCl pH 7.5, 50 mM NaCl, 1 mM DTT, 4% glycerol, room temperature, 30 min; GST-TFs on glutathione beads, 16-mer random dsDNA library, 0.1% formaldehyde crosslink after washing; high values mean tight binding
# Settings in all cases: protein: recombinant; tags: N-terminal GST; dsDNA, one strand shown
# [1] = molecular target: ETV1 (Homo sapiens, UniProt P50549 1-477)
# Chain of ETV1 (P50549 whole entry, the tested form may be a part): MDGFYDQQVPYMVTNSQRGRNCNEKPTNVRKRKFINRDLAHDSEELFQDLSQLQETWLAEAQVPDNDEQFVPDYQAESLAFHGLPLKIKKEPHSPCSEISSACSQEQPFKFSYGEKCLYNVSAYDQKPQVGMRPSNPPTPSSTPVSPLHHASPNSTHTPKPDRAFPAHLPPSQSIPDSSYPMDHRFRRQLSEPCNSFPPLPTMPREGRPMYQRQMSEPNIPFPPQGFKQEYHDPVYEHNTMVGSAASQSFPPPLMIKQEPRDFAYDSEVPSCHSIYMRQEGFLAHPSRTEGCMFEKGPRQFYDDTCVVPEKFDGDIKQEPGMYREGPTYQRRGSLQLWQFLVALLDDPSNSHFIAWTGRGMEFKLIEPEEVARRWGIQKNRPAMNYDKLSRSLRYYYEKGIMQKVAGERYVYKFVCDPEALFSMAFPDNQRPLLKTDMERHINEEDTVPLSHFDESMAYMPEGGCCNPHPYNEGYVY
# How it was run: (§1)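 GST fusions of human transcription factors were expressed in yeast and captured with glutathione beads. Once given DNA barcodes and pooled alongside a tag-only sample, they were incubated for 30 min at room temperature with 200 nmole of a random double-stranded 16-mer DNA library in Tris/NaCl/DTT/glycerol buffer, then washed, crosslinked (0.1% formaldehyde), proximity-ligated, PCR-amplified and sequenced on an Illumina NextSeq500. The binding signal of each hexamer is its read frequency for a factor divided by its frequency for the tag-only sample.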
# [2] = molecular target: T1, ERF (Homo sapiens, UniProt P50548 1-548)
# T1 sequence: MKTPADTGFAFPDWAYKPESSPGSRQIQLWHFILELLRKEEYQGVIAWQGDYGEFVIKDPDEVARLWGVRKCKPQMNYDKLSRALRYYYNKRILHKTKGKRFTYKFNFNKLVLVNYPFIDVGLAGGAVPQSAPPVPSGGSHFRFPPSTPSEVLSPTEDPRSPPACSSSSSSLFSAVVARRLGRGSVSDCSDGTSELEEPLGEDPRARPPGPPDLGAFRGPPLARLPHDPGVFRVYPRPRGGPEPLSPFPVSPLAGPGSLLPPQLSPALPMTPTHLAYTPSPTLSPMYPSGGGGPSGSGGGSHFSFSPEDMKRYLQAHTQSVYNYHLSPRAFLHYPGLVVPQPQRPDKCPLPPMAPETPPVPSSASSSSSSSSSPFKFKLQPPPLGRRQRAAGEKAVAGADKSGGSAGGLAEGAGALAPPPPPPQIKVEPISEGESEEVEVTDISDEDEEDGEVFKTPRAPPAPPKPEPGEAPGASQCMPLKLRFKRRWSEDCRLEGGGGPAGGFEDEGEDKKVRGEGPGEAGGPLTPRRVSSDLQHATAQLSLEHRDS
# How it was run: as §1
# [3] = molecular target: T2, ETV3L (Homo sapiens, UniProt Q6ZN32 1-361)
# T2 sequence: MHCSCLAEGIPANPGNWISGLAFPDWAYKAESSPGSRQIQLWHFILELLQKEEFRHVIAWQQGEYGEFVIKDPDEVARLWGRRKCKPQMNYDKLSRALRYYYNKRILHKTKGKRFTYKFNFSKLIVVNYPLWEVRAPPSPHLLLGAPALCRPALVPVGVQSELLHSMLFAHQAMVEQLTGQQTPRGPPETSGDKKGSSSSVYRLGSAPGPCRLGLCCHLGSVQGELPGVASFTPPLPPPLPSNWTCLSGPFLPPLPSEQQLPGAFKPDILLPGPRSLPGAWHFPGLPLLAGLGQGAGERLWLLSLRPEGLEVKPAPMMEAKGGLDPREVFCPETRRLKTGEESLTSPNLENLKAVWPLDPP
# How it was run: as §1
# [4] = molecular target: T3, ETS2 (Homo sapiens, UniProt P15036 1-469)
# T3 sequence: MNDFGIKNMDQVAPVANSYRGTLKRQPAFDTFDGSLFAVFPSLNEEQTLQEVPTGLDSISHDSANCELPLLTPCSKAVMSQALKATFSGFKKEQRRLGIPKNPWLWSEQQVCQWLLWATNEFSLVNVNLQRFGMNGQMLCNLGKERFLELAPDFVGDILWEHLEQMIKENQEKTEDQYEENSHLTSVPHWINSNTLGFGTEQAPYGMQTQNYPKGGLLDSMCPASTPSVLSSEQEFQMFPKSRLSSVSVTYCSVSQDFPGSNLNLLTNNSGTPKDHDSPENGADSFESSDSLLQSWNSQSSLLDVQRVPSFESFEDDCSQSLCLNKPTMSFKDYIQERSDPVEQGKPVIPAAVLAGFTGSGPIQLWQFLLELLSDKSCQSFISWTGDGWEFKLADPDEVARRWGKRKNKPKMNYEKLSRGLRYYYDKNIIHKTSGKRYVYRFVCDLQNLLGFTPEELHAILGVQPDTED
# How it was run: as §1
# [5] = molecular target: T4, SPDEF (Homo sapiens, UniProt O95238 1-335)
# T4 sequence: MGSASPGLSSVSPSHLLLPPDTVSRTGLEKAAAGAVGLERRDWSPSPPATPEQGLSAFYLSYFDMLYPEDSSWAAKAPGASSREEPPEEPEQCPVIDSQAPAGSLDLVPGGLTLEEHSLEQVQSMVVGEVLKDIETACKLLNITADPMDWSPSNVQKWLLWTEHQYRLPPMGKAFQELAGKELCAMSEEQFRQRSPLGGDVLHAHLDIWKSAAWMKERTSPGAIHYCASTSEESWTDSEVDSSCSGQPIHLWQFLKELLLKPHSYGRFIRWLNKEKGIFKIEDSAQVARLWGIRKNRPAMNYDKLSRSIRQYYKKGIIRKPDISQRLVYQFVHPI
# How it was run: as §1
# [6] = molecular target: T5, ETV7 (Homo sapiens, UniProt Q9Y603 1-341)
# T5 sequence: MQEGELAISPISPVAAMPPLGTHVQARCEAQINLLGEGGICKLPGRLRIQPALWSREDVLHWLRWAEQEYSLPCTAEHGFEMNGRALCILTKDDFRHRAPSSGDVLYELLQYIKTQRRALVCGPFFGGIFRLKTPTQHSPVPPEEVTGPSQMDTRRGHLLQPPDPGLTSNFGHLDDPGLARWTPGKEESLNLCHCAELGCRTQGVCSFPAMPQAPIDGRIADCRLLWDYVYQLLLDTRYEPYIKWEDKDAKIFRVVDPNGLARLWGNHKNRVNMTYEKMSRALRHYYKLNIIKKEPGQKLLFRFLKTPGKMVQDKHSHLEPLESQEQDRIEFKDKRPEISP
# How it was run: as §1
# [7] = molecular target: T6, ELF5 (Homo sapiens, UniProt Q9UKW6-2 1-255)
# T6 sequence: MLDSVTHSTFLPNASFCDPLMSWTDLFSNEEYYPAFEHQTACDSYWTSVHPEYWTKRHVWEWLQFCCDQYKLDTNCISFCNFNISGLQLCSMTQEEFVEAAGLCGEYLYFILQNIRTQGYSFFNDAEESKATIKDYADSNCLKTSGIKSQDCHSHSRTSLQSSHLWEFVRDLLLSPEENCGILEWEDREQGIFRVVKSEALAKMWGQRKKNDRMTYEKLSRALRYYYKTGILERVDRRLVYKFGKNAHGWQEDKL
# How it was run: as §1
# [8] = molecular target: T7, ETV3 (Homo sapiens, UniProt P41162-2 1-143)
# T7 sequence: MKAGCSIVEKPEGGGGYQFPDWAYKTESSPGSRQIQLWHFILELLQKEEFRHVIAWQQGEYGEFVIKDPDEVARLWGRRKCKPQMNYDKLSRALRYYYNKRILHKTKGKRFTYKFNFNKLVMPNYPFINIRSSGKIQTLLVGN
# How it was run: as §1
# [9] = molecular target: ETV6 (Homo sapiens, UniProt P41212 1-452)
# Chain of ETV6 (P41212 whole entry): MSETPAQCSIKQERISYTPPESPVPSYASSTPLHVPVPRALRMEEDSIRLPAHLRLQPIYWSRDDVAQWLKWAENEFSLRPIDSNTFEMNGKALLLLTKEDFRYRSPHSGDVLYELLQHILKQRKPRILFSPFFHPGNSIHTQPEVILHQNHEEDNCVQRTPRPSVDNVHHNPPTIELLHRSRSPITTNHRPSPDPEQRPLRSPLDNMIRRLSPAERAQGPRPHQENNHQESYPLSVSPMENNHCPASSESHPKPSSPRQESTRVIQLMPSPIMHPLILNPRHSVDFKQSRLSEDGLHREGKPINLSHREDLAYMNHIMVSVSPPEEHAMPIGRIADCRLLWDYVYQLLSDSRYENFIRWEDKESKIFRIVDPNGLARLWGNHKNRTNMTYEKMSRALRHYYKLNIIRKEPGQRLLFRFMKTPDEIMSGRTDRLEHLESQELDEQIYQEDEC
# How it was run: as §1
sequence,measurement,setting,value
TGTATG,binding signal,[1],"1.27 fold enrichment (6-mer frequency, TF over GST control)"
same,binding signal,[2],"1.31 fold enrichment (6-mer frequency, TF over GST control)"
same,binding signal,[3],"1.23 fold enrichment (6-mer frequency, TF over GST control)"
same,binding signal,[4],"1.26 fold enrichment (6-mer frequency, TF over GST control)"
same,binding signal,[5],"1.35 fold enrichment (6-mer frequency, TF over GST control)"
same,binding signal,[6],"1.19 fold enrichment (6-mer frequency, TF over GST control)"
same,binding signal,[7],"1.22 fold enrichment (6-mer frequency, TF over GST control)"
same,binding signal,[8],"1.29 fold enrichment (6-mer frequency, TF over GST control)"
same,binding signal,[9],"1.16 fold enrichment (6-mer frequency, TF over GST control)"
